Several values for one entry are separate records, joined by “and”; a condition that tells them apart may be missing. Equal values may be shown once. Activity calls are given as the source filed them. The calls were made as follows: active = hit-call score of the fitted dose curve at least 0.9, where 1 is the maximum; inactive = score below 0.9.

Read-out in this experiment: Collagen IV, COL4A1 (gene 1282)
As to the kind of experiment: BSK_MyoF_CollagenIV: BioMAP Diversity Plus: MyoF Assay for Collagen IV Biomarker Activity (AID 2284247). As to conditions: primary human lung fibroblasts. The protocol: BSK_MyoF is a cell-based, multiplexed-readout assay that uses lung fibroblasts, […], with measurements taken at 24 hours after chemical dosing in a microplate: 96-well plate.BSK_MyoF_CollagenIV is an assay component measured in the BSK_MyoF assay. It measures Collagen IV antibody related to regulation of gene expression using ELISA technology.Data from the assay component BSK_MyoF_CollagenIV was analyzed at the endpoint, BSK_MyoF_CollagenIV, in the positive analysis fitting direction relative to DMSO as the negative control and baseline of activity. Using a type of binding reporter, gain or loss-of-signal activity can be used to understand protein changes. To generalize the intended target to other relatable targets, this assay endpoint is annotated to the 'cell adhesion molecules' intended target family, where the subfamily is 'collagen'.
The levels of cell surface (or secreted, indicated by the prefix "s") biomarker endpoints were measured by ELISA. Overt cytotoxicity to cells in confluent adherent cultures (all systems other than the BT system) was assessed by measuring total protein levels using sulforhodamine B (SRB) staining in parallel cultures at the time of biomarker measurements, indicated as SRB endpoints. For proliferation assays for adherent cell types, individual cell types are cultured at sub-confluence and relative cell numbers quantified by SRB staining at time points optimized for each system (48 h: 3C and CASM3C systems; 72 h: BT and HDF3CGF systems; 96 h: SAg system). SRB was performed by staining cells with 0.1% SRB after fixation with 10% TCA and reading wells at 560 nm.Viability and proliferation of PBMC (T cells) was quantified by Alamar Blue reduction for the SAg and BT systems. For PBMC viability (referred to as PBMC Cytotoxicity within the assay endpoint names), cells were plated (75,000/well in a 96-well plate) and then chemical samples added for 1 h before addition of activators, SEB and TSST-1 (20 ng/mL final concentration each). Cells were incubated for 90 h. Then, Alamar Blue (20 uL/well) (Invitrogen, Cat DAL1100) was added for 6 h, and the plates were read with a fluorescence microplate reader at 546/580 nm (excitation/emission). For PBMC proliferation, cells were plated and activated as above but incubated for only 16 h prior to addition of Alamar Blue. Plates were read after 6 h.
Consider `O=C(Cl)C(F)(F)C(F)(F)C(F)(F)C(=O)Cl`, for which the result was inactive. Still for that read-out and setting: next, `FC(F)=C(F)C(F)(F)C(F)(F)C(F)(F)C(F)(F)C(F)(F)C(F)(F)F`: “inactive”; `C[Si](C)(C)C(F)(F)C(F)(F)C(F)(F)F`: “inactive”.

In the case of `S=P(N1CC1)(N1CC1)N1CC1`, the result was inactive. In the case of `FC(F)(F)C(F)(F)C(F)(F)C(F)(F)C(F)(F)C(F)(F)I`, the AC50 was 51.3 µM (active) and 47.7 µM (active).

For `OCc1c[nH]c2ccccc12`, the outcome was inactive. Turning to `OC(O)(C(F)C(O)(O)C(F)(F)F)C(F)(F)F`, the outcome was inactive. Same read-out and setting: with `FC(F)C(F)(F)COCC1CO1` (stereo not drawn) the entry was “inactive”; with `Cc1cccc(O)c1C`, “inactive”; with `OCCC(F)(F)C(F)(F)C(F)(F)C(F)(F)F`, “inactive”. The same measure, in the same setting: with `NCC(F)(F)C(F)(F)C(F)(F)C(F)(F)F` the entry was “inactive”. The same measure, in the same setting: next, `FC(F)(F)COC(OCC(F)(F)F)OCC(F)(F)F`: “inactive”; `O=S(=O)(O)CCC(F)(F)C(F)(F)C(F)(F)C(F)(F)C(F)(F)C(F)(F)F`: “inactive”.

Broadly, the AC50 is the midpoint of the concentration-response curve, whichever way the signal moves.

(Values after PubChem BioAssay (EPA / NIEHS).)
